# Bioassay records: PubChem, several laboratories
# Only some compounds are listed: those with a hit (about 12% of all), similar ones and a draw of the others.
# WT yeast gro inh: growth inhibition of WT strain, primary screen, mitochondrial fusion inhibitor project, WT and mutant strains, chemical genetic | mitochondrial fusion phenotypic screen | inhibition, % at 10 µM | 2.1% of 190,000 active | AID 1362, 2008; in the data active = inhibition above about 58%; tested in S. cerevisiae
# Arbovirus inh: antivirals against arbovirus infection, primary screen, cell-based, full library, 10K replicate subset; arbovirus infection cell-based antiviral screen; 0.37% of 200,000 active; inhibition, % at 10 µM; in the data active = inhibition above about 30%
# L major viab: Leishmania major promastigote growth inhibition, primary screen | Leishmania major promastigotes, resazurin fluorescence viability | inhibition, % at 10 µM | 9% of 200,000 active; in the data active = inhibition above about 50%;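 also: promastigotes grown with compound for 44 hours at 28 °C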
# CHOP inh: inhibitors of CHOP promoter induction, primary screen, cell-based, unfolded protein response, luciferase reporter; CHO-K1 CHOP-promoter luciferase, tunicamycin-induced, 15-18 h; inhibition, % at 10 µM; 3.8% of 220,000 active;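 active = compounds that reduced the stress-induced luciferase reporter signal by more than about 70% of percent inhibition, limit read from the data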;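 also: 0% = tunicamycin plus vehicle and 100% = wells without tunicamycin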
# * marks the source's active call; other numbers are inactive results; · = no result shown.
SMILES,WT yeast gro inh,Arbovirus inh,L major viab,CHOP inh
O=C(CSc1nc(C2CCCCC2)nc2ccccc12)NCc1ccc2c(c1)OCO2,-21,-7,53*,50
CC(C)COc1ccc(C(=O)N2C(=O)c3ccc(N)cc3C2=O)cc1,·,·,·,0
Cc1ccccc1S(=O)(=O)Cc1ccc(C(=O)N2CCN(C3CCCCC3)CC2)o1,3,-5,34,1
CCCCc1nc(NCC2CCCO2)c(C#N)c2c1COC(C)(C)C2 (stereo not drawn),19,0,0,86*
CCOc1ccc(NS(=O)(=O)c2ccc(NS(=O)(=O)c3ccc(SC)cc3)cc2)cc1,14,-38,-4,95*
CCC(C)NS(=O)(=O)c1ccc(S(=O)(=O)N(CC(=O)Nc2ccccc2)CC2CCCO2)cc1 (stereo not drawn),-15,0,60*,14
c1ccc(Nc2nc(N3CCCCC3)nc(N3CCNCC3)n2)cc1,15,-30,100*,31
CCOc1ccccc1N(C(=O)c1ccco1)C(C(=O)NC1CCCC1)c1cccnc1 (stereo not drawn),3,-4,-1,-3
N#C/C(=C\c1ccco1)C(=O)NCc1ccccc1,-11,-1,-5,-24
COc1ccc(OCCCNCCc2ccccc2)cc1,-3,-2,-11,11
O=C(NNC(=S)Nc1ccc(F)c(Cl)c1)c1ccccc1Br,-15,1,-2,-16
CC1=NN(c2ccccc2)C(=O)/C1=C\c1cc(C)n(C)c1C,·,·,·,-11
CCOC(=O)N1CCN(c2nc(C(F)(F)F)nc3c(C)cc(C)cc23)CC1,3,4,36,61
c1ccc(-c2nnc3sc(CN4CCC5(CC4)OCCO5)cn23)cc1,14,6,-8,77*
CCOC(=O)C1(CCOc2ccccc2)CCN(Cc2cc(OC)c3c(c2)OCO3)CC1,27,1,84*,37
CCOc1cc(NC(=O)c2ccco2)c(OCC)cc1NC(=O)Cc1cccc(OC)c1,9,7,63*,30
COc1ccc(OC)c(-c2cc(C3CCN(C(=O)OC(C)(C)C)CC3)[nH]n2)c1,39,-17,13,-31
CCc1c(O)cc2n(c1=O)-c1ccc(Cl)cc1C2(C)C,24,3,71*,16
O=C(CN1CCN(Cc2ccccc2Cl)CC1)N=Nc1c(O)[nH]c2ccccc12,-15,-25,7,22
CCC(C)[C@@H](C(=O)Nc1ccc2c(c1)OCO2)N1Cc2ccccc2C1=O (stereo partly drawn),14,2,61*,37
Cc1cccc(N(CC(=O)NCc2ccc(F)cc2)C(=O)c2csnn2)c1C,4,6,0,4
Cc1ccc(OCC(O)C(C)NC(C)C)c2c1CCC2 (stereo not drawn),·,·,·,-4
COc1ccc(/C(O)=C/c2nc3ccccc3n(-c3ccccc3)c2=O)cc1,·,-5,-4,3
CCCCNC(=O)C1=C(N)C(C(=O)Nc2ccc(C)c(S(=O)(=O)N3CCCCC3)c2)SC1=Nc1ccc(C)cc1C (stereo not drawn),60*,-19,-25,8
Clc1ccccc1C1CC(c2ccccc2)Nc2ncnn21 (stereo not drawn),13,0,0,92*
SMILES,WT yeast gro inh,Arbovirus inh,L major viab,CHOP inh
CCC(=O)Nc1ccnc(-c2cccnc2)n1,20,2,0,-14
CN(C)S(=O)(=O)c1ccc(Cl)c(NC(=O)COC(=O)CN2C(=O)NC(C)(C)C2=O)c1,2,-3,29,28
CN1CCN(S(=O)(=O)c2ccc3c4c(cccc24)C(=O)N3)CC1,4,3,6,-37
O=C(CCS(=O)(=O)Cc1ccccc1F)NCc1ccccc1Cl,-12,3,-6,-5
Cc1ccc(-c2nc(-c3ccccn3)no2)cc1Cl,4,8,13,83*
Cc1[nH]n(C(N)=S)c(=O)c1N=Nc1cc(-c2ccc(Br)cc2)[nH]n1,25,20,57*,31
CN1CCCN(C(=O)/C=C/c2ccc(Cl)cc2Cl)CC1,1,-4,99*,-5
CCOc1cccc(OCCCNCCCOC)c1,60*,-2,88*,-10
CCN1C(=O)/C(=C2/Sc3ccc(OC)cc3N2C)SC1=Nc1cccc(O)c1,-9,-7,99*,35
Cc1cc(C)c(C)c(OCC(=O)NCc2nc(-c3ccccc3)no2)c1,35,-6,-7,86*
CCN(CC)S(=O)(=O)c1ccc(C(=O)N(c2ccccc2)C2C=CS(=O)(=O)C2)cc1 (stereo not drawn),0,-2,0,1
CC(C)Cc1ccc(C(C)C(=O)Nc2ccccc2O)cc1 (stereo not drawn),·,·,·,55
Cc1cccc(NC(=O)c2cc(NC(=O)C3CCCCC3C(=O)O)ccc2N2CCCCC2)c1 (stereo not drawn),1,8,-2,77*
CCN(CC)c1ccc(NC(=O)c2c(OC)cccc2OC)c(C)c1,-2,38*,4,9
O=C(Cc1cccs1)NC(c1ccccc1)c1ccccc1,7,0,6,22
C(=C\CSc1nnnn1-c1ccccc1)/CSc1nnnn1-c1ccccc1,-15,4,22,43
Cc1nc2ccc(C(=O)N3c4ccccc4CC3C)cc2s1 (stereo not drawn),-8,-11,0,-1
Cc1ccc(NC(=O)Cn2nc(C)c(S(=O)(=O)N(C)C)c2C)cc1C,-19,9,-2,6
O=C1CC(N2C(=O)/C(=C/C=C/c3ccccc3)SC2=S)C(=O)N1c1ccccc1 (stereo not drawn),-10,0,56*,26
Cc1cc(C)cc(OCC(=O)N2N=C(c3cccnc3)CC2(O)C(F)(F)F)c1 (stereo not drawn),5,5,1,7
O=C(Nc1ccccc1)c1ccc(-c2ccc(Br)cc2)o1,74*,-2,26,15
O=C(CN(Cc1ccccc1F)S(=O)(=O)c1ccc(Cl)cc1)NCCC1=CCCCC1,6,-11,2,41
c1ccc(CN2CCC3(CCCc4ccccc43)CC2)cc1,·,·,·,-9
COc1cc(CNCCc2ccc(S(N)(=O)=O)cc2)ccc1OCc1ccc(Cl)cc1,13,-30,100*,23
O=C(NC(=S)Nc1ccc(N2CCCC2)cc1)c1ccccc1[N+](=O)[O-],4,4,54*,-9
SMILES,WT yeast gro inh,Arbovirus inh,L major viab,CHOP inh
Oc1ccc(-c2n[nH]c(=S)n2-c2ccc3c(c2)OCCO3)cc1,2,-1,0,-5
CC(C)OC(=O)CC(=O)CSc1nc2c(cc1C#N)CCCCCC2,17,-5,-4,31
COCc1c(C(=O)OCC(=O)NCCN2C(=O)CSC2=O)oc2ccccc12,2,4,-6,9
CC(=O)c1ccc(NC(=O)CN2C(=O)/C(=C/C=C/c3ccccc3)SC2=S)cc1,-1,3,-7,74*
COc1ccc(C(NC(=O)C(C)C)c2c(O)ccc3ccccc23)cc1OC (stereo not drawn),3,4,99*,15
Cc1ccccc1N1CCN(C2=NC(=O)/C(=C\c3cccs3)S2)CC1,64*,-29,21,20
O=C(NCc1ccc(Cl)cc1)C(=O)NCC(c1cccnc1)N1CCN(c2ccc(F)cc2)CC1 (stereo not drawn),27,7,94*,65
CCN(CC)C(=O)Cn1cc(SCC(=O)NC)c2ccccc21,-6,1,-4,-28
CCOc1ccc(OCC)c(NS(=O)(=O)c2ccc3c(c2)CCN3C(=O)C2CCC2)c1,4,7,99*,30
Cc1c(C)n(CC(O)CNc2ccccc2)c2ccccc12 (stereo not drawn),34,-1,4,90*
CCOC(=O)N1CCN(C(=O)CSCc2ccccc2)CC1,-15,0,51*,0
Cc1ccc(C)c(NC(=O)c2ccccc2O)c1,49,7,16,77*
